Data reported in the supplement of paper PMC9177965.
Values joined by “and” are separate entries in the source; they are usually repeats but may differ in a detail not shown here. Equal values may be shown once.

Assays:
[1] = system: HT29 RNF43 G659fs (RNF43 659mut, CRISPR-edited); assay: cell viability activity relative to DMSO (negative = inhibition); higher = more viable cells (less growth inhibition); settings: 5 µM; 96 h
Method: (§1)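 Broad Repurposing Library primary screen at a single dose of 5 uM. HT29 sg-Ctrl and HT29 RNF43 G659fs CRISPR-edited isogenic cells were seeded at 2500 cells/well in 384-well plates in duplicate and treated for 96 h. Viability was read by CellTiter-Glo and reported as % activity relative to DMSO, with MG132 as the positive control (negative = growth inhibition).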

[2] = system: HT29 sg-Ctrl (RNF43 wildtype); assay: as above; settings: 5 µM; 96 h
Method: as §1

Structure (SMILES) | cell viability activity [1] | cell viability activity [2]
C=CC(=O)Nc1cc(Nc2nccc(-c3cn(C)c4ccccc34)n2)c(OC)cc1N(C)CCN(C)C | -82.3% | -50.6%
CCCCc1oc2ccc(NS(C)(=O)=O)cc2c1C(=O)c1ccc(OCCCN(CCCC)CCCC)cc1 | -96.2% | -91.7%
COc1ccc2c(c1)c(C1=C(c3c[nH]c4ccccc34)C(=O)NC1=O)cn2CCCN(C)C | -75.2% | -88.9%
O=C(c1c(F)ccc(NS(=O)(=O)N2CC[C@@H](F)C2)c1F)c1c[nH]c2ncc(-c3cnc(C4CC4)nc3)cc12 | -66.1% | -69%
CCCCC(=O)OCC(=O)[C@]1(O)Cc2c(O)c3c(c(O)c2[C@@H](O[C@H]2C[C@H](NC(=O)C(F)(F)F)[C@H](O)[C@H](C)O2)C1)C(=O)c1c(OC)cccc1C3=O | -48.2% | -25.4%
CC(=O)N1CCN(CCOc2ccc(C3CCN(C4=Nn5c(nnc5C(F)(F)F)CC4)CC3)cc2)CC1 | -32.3% | -33.7%
O=C(Nc1c[nH]nc1-c1nc2ccc(CN3CCOCC3)cc2[nH]1)NC1CC1 | -72.3% | -71.2%
CC(C)CC(=O)Nc1n[nH]c2c1CN(C(=O)C1CCN(C)CC1)C2(C)C | -60.4% | -61.4%
CC(=O)NCC(=O)N1[C@@H]2CC[C@H]1c1ccc(Nc3ncc(C(F)(F)F)c(NC4CCC4)n3)cc12 | -41.1% | -44.1%
O=C(O)[C@]1(Cc2cccc(Nc3nccs3)n2)CC[C@@H](Oc2cccc(Cl)c2F)CC1 | -24.5% | -24.6%
CC(C)NC(=O)N1CC[C@H](NC2=Nc3cc(F)ccc3N(CC(F)F)c3ccc(Cl)cc32)C1 | -49.3% | -50.8%
Cc1cc(OCc2nc(-c3ccccc3Cl)cs2)ccc1OCC(=O)O | -41.6% | -31.1%
C[C@H]1[C@H](OC(=O)CCC(=O)O)O[C@@H]2O[C@@]3(C)CC[C@H]4[C@H](C)CC[C@@H]1[C@@]24OO3 | -42.8% and -37.2% | -35.1% and -16.8%
CNCCn1c(=O)c2cc(OC)c(OC)cc2c2cnc3cc4c(cc3c21)OCO4 | -81.7% | -86.6%
CCOc1cc2ncc(C#N)c(Nc3ccc(F)c(Cl)c3)c2cc1NC(=O)/C=C/CN(C)C | -77.4% | -78.7%
CC(C)c1cc(C(=O)N2Cc3ccc(CN4CCN(C)CC4)cc3C2)c(O)cc1O | -91.7% | -88.3%
O=C1/C(=C/c2ccccc2)C(NC2CCCCC2)c2ccccc21 (stereo not given) | -91.7% | -74.6%
COc1cc2ncnc(Nc3ccc(F)c(Cl)c3)c2cc1NC(=O)/C=C/CN1CCCCC1 | -93.1% | -77.9%

Structure (SMILES) | cell viability activity [1] | cell viability activity [2]
COc1ccc(/C=C\c2cc(OC)c(OC)c(OC)c2)cc1O | -64.6% | -58.3%
CC(=O)c1c(C)c2cnc(Nc3ccc(N4CCNCC4)cn3)nc2n(C2CCCC2)c1=O | -37.2% | -48.4%
Nc1c2ccccc2nc2ccccc12 | -86.1% | -86.8%
CCC[C@H](NC(=O)/C(C#N)=C/c1cccc(Br)n1)c1ccccc1 | -95.3% | -92.4%
Cn1cc(-c2ccncc2)c(-c2ccc(OCc3ccc4ccccc4n3)cc2)n1 | -46.2% | -38.8%
CCN(CC)CCOc1ccc(C(=C(Cl)c2ccccc2)c2ccccc2)cc1 | -98.4% | -97.9%
C1=N/C2=N/c3ccc(OCCN4CCCC4)c(c3)COC/C=C/COCc3cccc(c3)C(=C1)N2 | -41.5% | -31.8%
CCOc1cc(C(=O)N2CCC(N3CCN(C)CC3)CC2)ccc1Nc1ncc2c(n1)N(C1CCCC1)c1ccccc1C(=O)N2C | -64.4% | -65.5%
CN(c1ccccc1CNc1nc(Nc2ccc3c(c2)CC(=O)N3)ncc1C(F)(F)F)S(C)(=O)=O | -45.3% | -57.8%
COC(=O)Nc1nc2cc(C(=O)c3cccs3)ccc2[nH]1 | -64.5% | -78.3%
CCn1c(=O)c(-c2cc[nH]n2)cc2c(C)nc(N)nc21 | -54.4% | -42.2%
C[C@H](Nc1cc(-c2cnn(C)c2)cc(Nc2cnccn2)n1)c1ccc(F)cc1 | -46.9% | -43%
COc1ccc(-c2cc3c(C)nc(N)nc3n([C@H]3CC[C@H](OCCO)CC3)c2=O)cn1 | -94% | -84.6%
C#CCC(Cc1cnc2nc(N)nc(N)c2n1)c1ccc(C(=O)N[C@@H](CCC(=O)O)C(=O)O)cc1 (stereo not given in full) | -68.9% | -61.7%
CNC(=O)c1c(F)cccc1Nc1nc(Nc2cc3c(cc2OC)CCN3C(=O)CN(C)C)nc2[nH]ccc12 | -31.8% | -35%
C=C1C(=O)O[C@H]2[C@H]1CC/C(C)=C/CC[C@@]1(C)O[C@@H]21 | -28.1% | -6.73%
Nc1ncnc2c1nc(Br)n2[C@@H]1O[C@@H]2COP(=O)(O)O[C@H]2[C@H]1O | -26.8% | -6.53%
